# According to ChEMBL document CHEMBL2218924, “A broad activity screen in support of a chemogenomic map for kinase signalling research and drug discovery” (Biochem J, 2013):
# Target: T1, Tyrosine-protein kinase ZAP-70 (Homo sapiens) (UniProt P43403)
# T1 sequence (whole entry): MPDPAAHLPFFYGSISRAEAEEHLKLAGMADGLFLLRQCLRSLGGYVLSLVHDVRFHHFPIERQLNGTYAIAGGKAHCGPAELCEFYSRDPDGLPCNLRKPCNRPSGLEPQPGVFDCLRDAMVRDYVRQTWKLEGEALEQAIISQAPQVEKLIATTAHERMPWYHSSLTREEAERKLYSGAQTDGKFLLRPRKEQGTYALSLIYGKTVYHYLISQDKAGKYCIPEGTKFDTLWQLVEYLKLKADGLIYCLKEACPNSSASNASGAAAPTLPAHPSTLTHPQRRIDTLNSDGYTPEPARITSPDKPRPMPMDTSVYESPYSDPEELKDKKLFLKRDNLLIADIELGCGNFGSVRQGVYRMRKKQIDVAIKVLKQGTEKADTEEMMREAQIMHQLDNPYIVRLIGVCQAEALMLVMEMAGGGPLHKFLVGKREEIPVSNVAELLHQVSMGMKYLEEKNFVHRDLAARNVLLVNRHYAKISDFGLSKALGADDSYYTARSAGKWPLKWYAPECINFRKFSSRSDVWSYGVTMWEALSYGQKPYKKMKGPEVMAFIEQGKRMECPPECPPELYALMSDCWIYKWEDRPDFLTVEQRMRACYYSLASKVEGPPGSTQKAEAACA
# Conditions: at 10 µM
row,Compound,residual activity [%]
1,COc1cccc(-c2cc(=O)c3ccccc3o2)c1N,120
2,COc1cc2ncnc(N3CCN(C(=O)Nc4ccc(Oc5ccccc5)cc4)CC3)c2cc1OC,98
3,O=C1Nc2ccc(Cl)cc2/C1=C/c1cc(Cl)c(O)c(Cl)c1,100
4,COc1ccc(S(=O)(=O)N(CCO)c2ccccc2CN(C)C/C=C/c2ccc(Cl)cc2)cc1,97
5,O=C1NC(=O)c2cc(Nc3ccc(F)cc3)c(Nc3ccc(F)cc3)cc21,119
6,O=C(Nc1ccc(Cl)cc1)c1ccccc1NCc1ccncc1,142
7,CC(C)(C)n1nc(Cc2cccc3ccccc23)c2c(N)ncnc21,110
8,CCN(CC)CCNC(=O)c1c(C)[nH]c(/C=C2\C(=O)Nc3ccc(Cl)cc32)c1C,77
9,O=c1cc(N2CCNCC2)oc2c(-c3ccccc3)cccc12,99
10,COc1cc2nccc(Oc3ccc(NC(=O)Nc4cc(C)on4)c(Cl)c3)c2cc1OC,107
11,O=C1NC(=O)c2c1c1c3ccccc3[nH]c1n1cncc21,102
12,COc1ccc(OC)c2c(=S)c3ccccc3[nH]c12,88
13,COc1cc2ncnc(Nc3ccc(NC(=O)c4ccccc4)cc3)c2cc1OC,104
14,Cn1c2ccccc2c2c3c(c4c5ccccc5n(CCC#N)c4c21)CNC3=O,111
15,O=c1cc(-c2cccc3c2Sc2ccccc2S3)oc(N2CCOCC2)c1,85
16,O=C(CCCc1ccc(-c2ccccc2F)cc1)Nc1ccc(O)cc1,109
17,O=C(c1cc2cc(O)ccc2[nH]1)c1cc2cc(O)ccc2[nH]1,109

row,Compound,residual activity [%]
1,CO[C@H]1[C@@H](OC)C[C@H](C)[C@@H](OC)C2=CC(=O)C=C(NC(=O)/C(C)=C/C=C/[C@H](OC)[C@@H](OC(N)=O)/C(C)=C/[C@@H]1C)C2=O,112
2,Fc1ccc(-c2nc3n(c2-c2ccncc2)CCS3)cc1,124
3,CC[n+]1c(/C=C/N(C)c2ccccc2)n(-c2ccccc2)c2ccc(-c3nc4ccccc4s3)cc21,130
4,Nc1nc(Nc2ccc(S(N)(=O)=O)cc2)nn1C(=S)Nc1c(F)cccc1F,86
5,COc1ccc(CNc2nc(N(CCO)CCO)nc3c2ncn3C(C)C)cc1,88
6,Nc1n[nH]c2nnc(-c3c(-c4ccccc4)nn4ccccc34)cc12,81
7,Oc1ccc(-c2nc(-c3ccc(F)cc3)c(-c3ccncc3)[nH]2)cc1,119
8,O=C1Nc2ccc(Br)cc2/C1=C\c1cc2c([nH]1)CCCC2,124
9,Nc1nccc(-c2c(-c3ccc(F)cc3)ncn2C2CCNCC2)n1,124
10,CN(C)c1ccc(/C=C2\C(=O)Nc3ccccc32)cc1,115
11,Cc1ccc(S(=O)(=O)/C=C/C#N)cc1,118
12,O=C1Nc2ccccc2/C1=C1/Nc2ccccc2/C1=N\OCCC(O)CO (stereo not drawn),98
13,NC(=O)Nc1sc(-c2ccc(F)cc2)cc1C(N)=O,107
14,Nc1ncnc2c1c(-c1ccc(Oc3ccccc3)cc1)cn2C1CCCC1,99
15,O=C(Nc1cccc(Nc2nccc(Nc3cccc(C(F)(F)F)c3)n2)c1)C1CC1,116
16,COc1cc2ncnc(Nc3ccc(Oc4ccccc4)cc3)c2cc1OC,114
